D1 ag = human D1 receptor agonism; P21728; HEK293 T-REx D1 cells, calcium flux, agonist mode; activation, % at 2 µM; 360,000 tested, 1% active; further: 0% is about no effect
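Tetracycline-induced HEK293 TREx D1 cells, force-coupled to calcium signalling, were dye-loaded with a no-wash calcium kit. Compound was pin-added after a 10 s baseline. Fluorescence was read kinetically at 1 cycle/s for 180 s, with calcium rises flagged as agonism.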
D1 antag = antagonists of human D1 dopamine receptor | P21728 | HEK293 TREx D1 cells, calcium flux, dopamine EC80; stronger effect = lower value | activity change, negative = inhibition, % at 10 µM | 360,000 tested, 3.2% active; in the data active means activity change below about -30%; further: on the % scale 0 is the no-effect control and ±100 the full control effect
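Kinetic fluorescence of a calcium dye serves as the read-out. D1-expressing Hek293 Trex cells, induced overnight at 30 C, are exposed to compound for 180 s before an EC80 dopamine addition, then read 180 s further.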
D1 potentiator = human D1 dopamine receptor positive modulation. P21728. HEK293 TREx D1 cells, calcium flux, dopamine EC20 potentiation. potentiation, % at 10 µM. 360,000 tested, 0.036% active. AID 504651; in the data active means potentiation above about 30%; further: 0% is about no effect
TRHR ag = agonists of human TRH receptor | P34981 | TRHR cells, calcium flux fluo-8, FDSS agonist mode | 360,000 tested, 0.18% active | activation, % at 2 µM | AID 493084; further: 0% is about no effect
Target sequence (P34981 whole entry, looked up): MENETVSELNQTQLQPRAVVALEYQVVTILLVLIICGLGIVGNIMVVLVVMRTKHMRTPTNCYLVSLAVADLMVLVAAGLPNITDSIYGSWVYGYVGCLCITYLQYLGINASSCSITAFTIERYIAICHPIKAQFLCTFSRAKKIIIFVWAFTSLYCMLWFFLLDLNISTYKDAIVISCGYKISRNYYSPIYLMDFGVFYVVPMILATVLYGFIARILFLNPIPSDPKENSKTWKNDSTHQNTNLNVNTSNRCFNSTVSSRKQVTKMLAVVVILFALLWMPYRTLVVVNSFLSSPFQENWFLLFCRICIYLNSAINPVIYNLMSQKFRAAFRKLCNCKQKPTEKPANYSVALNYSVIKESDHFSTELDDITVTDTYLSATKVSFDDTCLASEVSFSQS
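TRHR-expressing cells loaded with fluo-8 calcium dye; 23 nL library compound pin-transferred, kinetic FDSS fluorescence (Ex 480/Em 530) recorded about 180 s for agonist-induced calcium release, before a 10 nM TRH EC20 addition for potentiator mode.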
TRHR enhancer = allosterically enhances the human TRH receptor | TRHR cells, fluo-8 calcium fluorescence, EC20 TRH enhancement | P34981 | AID 493056 | enhancement, % at 2 µM | 360,000 tested, 0.66% active; in the data active means enhancement above about 30%; further: 0% is about no effect
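TRHR-expressing cells loaded with fluo-8 calcium dye were read kinetically (ex 480/em 530) during compound addition, then stimulated with an EC20 of TRH (10 nM final). Enhancement of the Gq-mediated intracellular calcium response was scored.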
An asterisk follows results filed as active; . = no result given; ! = not confirmed by another sample. Most compounds without a hit are left out; they make up all but 4.7% or so of the library. Unless noted, no stated cut-off is given here; in the data, active means activation above about 30%; inactive means the rest.

SMILES | D1 ag | D1 antag | D1 potentiator | TRHR ag | TRHR enhancer
COc1cccc(-c2nn(-c3ccccc3)cc2/C=C\C(=O)c2cccs2)c1 | 33.2* | -13.2 | 0.9 | -0.4 | 1.6
CC(=O)c1ccc(Sc2nnc(C)s2)c([N+](=O)[O-])c1 | -0.1 | 19.9 | -1.5 | -0.3 | 0.3
COc1ccc(C(C)=O)cc1CN(c1ccccc1OC)S(=O)(=O)c1cccs1 | 4.6 | -93.5* | 0.7 | -1.2 | 0.8
O=C(c1ccc2c(c1)N(Cc1ccc(Cl)cc1)C(=O)c1ccccc1S2=O)N1CCOCC1 (stereo unspecified) | 1.5 | -16.2 | -1.8 | 0.4 | -3.9
Cc1ccc(C(=O)OCn2ncc(Cl)c(Cl)c2=O)cc1 | 12.9 | -47.6* | -7.7 | -1.3 | 7.0
COc1ccc(-c2csc(/C(C#N)=C/Nc3ccc4c(c3)OCCO4)n2)cc1 | 2.8 | 6.6 | 0.8 | -0.2 | 25.8
O=C(Nc1cccc([N+](=O)[O-])c1)Nc1ccc2c(c1)CCC2 | 21.4 | -64.2* | -3.6 | 2.6 | -7.7
Cc1ccnc(OC(C(=O)O)C(OCc2ccccc2)(c2ccccc2)c2ccc(C(F)(F)F)cc2)n1 (stereo unspecified) | 0.2 | -2.4 | -6.0 | 0.4 | -0.2
C=CCSc1nnc(N2C(=O)C(O)=C(C(=O)c3ccco3)C2c2ccccc2F)s1 (stereo unspecified) | 26.7 | 15.3 | -1.8 | 12.1 | 0.8
CCOc1ccc(CCNC(=O)C2CCN(Cc3nc(-c4ccc(OC)c(OC)c4)oc3C)CC2)cc1OCC | 3.3 | -12.7 | 1.1 | -0.3 | 7.3
O=C(NCc1nnc(-c2cc3ccccc3[nH]2)s1)c1ccccc1 | 2.8 | 3.8 | -5.1 | 1.4 | -2.6
Cc1ccc(CNC(=O)C2CCCN(S(=O)(=O)c3ccc4c(ccn4C)c3)C2)cc1 (stereo unspecified) | 7.4 | 10.7 | 2.3 | 0.5 | 2.4
CCN1CCN(CCNC(=O)c2ccc3nc(-c4cccc(C)c4)c(-c4cccc(C)c4)nc3c2)CC1 | 63.4* | -6.3 | -3.4 | 0.6 | 0.6
Cc1ccc(-c2nc3c(c(SCC(=O)N4CCCCC4)n2)Cc2cc(C)ccc2O3)cc1 | 1.9 | -14.0 | -2.0 | 0.3 | -2.3
CC(C)NCCCCOc1ccc(Br)cc1Cl | 49.8* | -24.5 | -5.2 | -1.4 | 7.9
COc1ccc(-n2c(O)c(/C=N/NS(=O)(=O)c3cc(C)ccc3C)c3ccccc3c2=O)cc1OC | 69.2* | -4.2 | -3.0 | 71.7* | 7.8
CCc1ccc(CN(Cc2ccco2)C(=O)COc2ccccc2Cl)cc1 | 19.8 | 0.5 | -1.9 | 7.5 | -0.4
CCN(c1ccccc1C)S(=O)(=O)c1nnc(NC(=O)c2ccccc2C)s1 | 2.4 | 3.1 | 2.8 | 0.1 | -1.8
Cc1ccccc1C(=O)NNc1ncnc2c1cnn2C | -0.2 | -8.7 | -5.2 | 2.3 | 16.0
NC(=S)n1[nH]c(-c2ccc([N+](=O)[O-])cc2)c(N=Nc2ccccc2[N+](=O)[O-])c1=O | 1.6 | -51.4* | -12.5 | 1.1 | 11.2
CN1CCC(=C2c3ccccc3C(O)c3ccccc32)CC1 (stereo unspecified) | 19.4 | -79.3* | -8.2 | -1.1 | 18.1
COc1cccc(Cn2ncc3c4sc(C)cc4n(C)c3c2=O)c1 | 7.1 | 9.5 | -5.2 | -2.0 | -2.1
COc1ccc(C2CC(=O)NC(NC(=O)c3ccc(Br)cc3)=N2)c(OC)c1OC (stereo unspecified) | -0.9 | 11.0 | 0.8 | -0.2 | 2.3
CCOC(=O)C1(CCc2ccccc2)CCN(Cc2ccc(C(=O)OC)cc2)CC1 | 8.2 | 1.0 | 2.0 | 0.5 | 4.1
Cc1ccc(CC(=O)N2CCN(c3ccc([N+](=O)[O-])cc3)CC2)cc1 | 10.4 | -41.8* | -7.8 | 0.1 | 3.1
SMILES | D1 ag | D1 antag | D1 potentiator | TRHR ag | TRHR enhancer
Fc1cccc(-c2nc(-c3ccncc3)no2)c1 | -0.4 | 5.2 | 23.9 | 0.0 | 1.7
CCNC(=S)N(Cc1cc2cc(C)cc(C)c2[nH]c1=O)C1CCCC1 | -0.3 | -47.1* | -3.6 | -0.1 | 5.4
CCCNC(=S)N1CCC(C(=O)c2ccc3c(c2)OCCO3)CC1 | 15.1 | -34.2* | -8.8 | -0.1 | -4.6
COc1ccc(-c2nn3c(=O)cc(CN4CCN(C(=O)/C=C/c5ccccc5)CC4)nc3s2)cc1 | -1.2 | 4.4 | 5.3 | 0.2 | -2.9
COc1cccc(CNCc2ccccn2)c1OC | 3.3 | -23.3 | -11.4 | 0.5 | -7.8
COc1ccc(NC(=O)c2cccc(N3C(=O)C4C5C=CC(C6CC56)C4C3=O)c2)c(OC)c1 (stereo unspecified) | 4.0 | -38.7* | 2.8 | -0.1 | 8.0
CCOC(=O)c1[nH]c2ccc(OCC)cc2c1CCCN1C(=O)c2ccccc2C1=O | 0.4 | 0.1 | -10.4 | 0.1 | 2.7
O=[N+]([O-])c1ccc(N/N=C/c2sc(N3CCOCC3)nc2-c2ccccc2)c(S(=O)(=O)Nc2ccc(Cl)cc2)c1 | 62.4* | -34.6* | -4.0 | 15.4 | -1.8
Cc1cccc(CCNC(=O)c2sc3nc4n(c(=O)c3c2C)CCCC4)c1 | 32.3* | 6.6 | -0.9 | 8.9 | -4.0
CCCOc1ccc(C(=O)Nc2ccc(S(=O)(=O)N3CCN(C)CC3)cc2)cc1 | 9.7 | -72.5* | -11.0 | 0.0 | -1.8
CCN(Cc1ccccc1)S(=O)(=O)c1ccc(C(=O)N(CCCN(C)C)c2nc3cc4c(cc3s2)OCO4)cc1 | 9.3 | -65.9* | -9.3 | 0.3 | 0.8
O=C(CSc1ccc(-c2ccco2)nn1)Nc1ccc(F)cc1F | 3.7 | 14.7 | -5.8 | -0.1 | -5.4
Cc1ccc(CNS(=O)(=O)NCc2ccccc2)cc1 | 1.9 | -24.8 | -1.6 | -0.6 | 37.8*
CN(Cc1cnn(C)c1)Cc1nc(-c2ccc(Cl)cc2)no1 | 5.5 | 1.9 | -4.7 | 0.9 | 0.4
O=C(NC1CCN(C(=O)Nc2ccc(F)cc2)CC1)c1cccc(F)c1 | 1.1 | 11.9 | -6.3 | 0.1 | 6.1
O=C(c1ccc(CS(=O)c2ccccc2Cl)o1)N1CCN(c2ccccc2F)CC1 (stereo unspecified) | 0.9 | -14.0 | -5.2 | -0.2 | 1.6
COc1ccc(CCNC(=O)Cn2cnc3sc(C)c(-c4ccc(F)cc4)c3c2=O)cc1OC | 33.9* | . | -5.9 | 5.4 | -12.9
CN1CCN(C(=O)CSc2nnc(COc3ccc(Cl)cc3)o2)CC1 | 16.0 | -36.7* | . | -1.9 | 1.5
Cc1nc2c(-c3ccccc3)c[nH]n2c(=O)c1Cc1ccccc1 | 36.5* | -20.1 | . | -1.2 | 8.8
COc1ccc(NC(=S)N/N=C2/CCCc3c(C)cc(C)cc32)cc1 | 1.3 | -39.5* | 4.0 | -0.2 | -0.6
COc1ccc(NC(=O)C2CCCN(S(=O)(=O)c3c(C)[nH]c(=O)[nH]c3=O)C2)cc1 (stereo unspecified) | 0.5 | -31.2*! | -3.5 | 1.0 | -4.5
O=C(CN1C(=O)C2CCCCC2C1=O)Nc1ccc(OC(F)F)c(Cl)c1 (stereo unspecified) | 1.2 | -31.9* | -2.4 | 1.2 | 6.0
CCCCCCn1c(SCC(=O)OC)nc2c1c(=O)[nH]c(=O)n2C | 0.3 | -1.1 | 36.8* | 0.1 | -5.2

Screening data: PubChem BioAssay, National Center for Advancing Translational Sciences (NCATS)
